This is a sample that favours compounds with a hit; in the whole collection about 3.3% have one here.
SARS PLpro yeast: blocks SARS-CoV papain-like protease in a yeast assay. Potency, µM (top dose mostly 32.9 µM), inactives show at the top dose activity, positive = growth rescue, actives largely listed as activators. S. cerevisiae expressing SARS-CoV PLpro, growth rescue. 330,000 compounds, 0.19% hits; calls by dose curve; further: 0% is about no effect; nearly all actives have a fitted effect of over 55% in size
AmpC no deterg: inhibitors of E. coli AmpC beta-lactamase without detergent; P00811; 330,000 compounds, 0.52% hits; Potency, µM (doses to about 57.1 µM), without a hit: at the highest dose activity change, negative = inhibition, hits mostly inhibitors; AmpC nitrocefin hydrolysis, absorbance 480 nm, 0.0001% Triton;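 further: plate controls were no compound for no effect and no enzyme for full effect; nearly all actives have a fitted effect of over 20% in size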
Target sequence (P00811 whole entry, looked up): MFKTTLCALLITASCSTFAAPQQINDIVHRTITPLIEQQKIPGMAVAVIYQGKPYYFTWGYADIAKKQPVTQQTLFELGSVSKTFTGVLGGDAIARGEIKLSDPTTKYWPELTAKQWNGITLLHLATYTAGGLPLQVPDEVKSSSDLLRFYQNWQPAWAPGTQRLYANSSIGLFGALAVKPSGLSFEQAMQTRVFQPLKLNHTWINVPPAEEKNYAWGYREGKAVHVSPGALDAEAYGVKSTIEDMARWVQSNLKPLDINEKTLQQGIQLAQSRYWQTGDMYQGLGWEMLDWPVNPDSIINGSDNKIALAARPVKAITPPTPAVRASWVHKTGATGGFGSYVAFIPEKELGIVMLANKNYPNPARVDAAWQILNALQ
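AmpC (5.3 nM in the dispensed reagent) in 20 mM phosphate pH 7.0 with 0.01% (detergent screen) or 0.0001% Triton X-100 was preincubated with compounds for 15 min at room temperature. Nitrocefin was then added from an 800 uM solution, and hydrolysis was followed at 480 nm.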
AmpC detergent: AmpC beta-lactamase inhibition with detergent present. 370,000 compounds, 0.041% hits. AID 485294. Potency, µM (doses to about 114 µM), for the others: at the top dose activity change, negative = inhibition, most hits filed as inhibitors. P00811. AmpC hydrolysis of nitrocefin, absorbance 480 nm, 0.01% Triton;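 further: 0% = no-compound wells and -100% = no-enzyme wells; nearly all actives have a fitted effect of over 25% in size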
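AmpC (5.3 nM in the dispensed reagent) in 20 mM phosphate pH 7.0 with 0.01% (detergent screen) or 0.0001% Triton X-100 was preincubated with compounds for 15 min at room temperature. Nitrocefin was then added from an 800 uM solution, and hydrolysis was followed at 480 nm.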
RE007 growth inh: less growth of the S. pombe RE007 Vpr strain; 360,000 compounds, 0.21% hits; AID 651644; S. pombe RE007 Vpr strain, BacTiter-Glo ATP luminescence, 24 h; Potency, µM (doses to about 92.2 µM), for the others: top-dose activity change, negative = less growth, actives largely listed as inhibitors; active means well fitted falling curve with a large enough effect; inconclusive means small, poorly fitted or top-dose-only effect; inactive means no such curve, though single readings can be large or run the other way; further: on the % scale 0 is the no-effect control and ±100 the full control effect; nearly all actives have a fitted effect of over 50% in size
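Fission yeast strain RE007, carrying one chromosomally integrated HIV-1 vpr copy, was seeded at OD 0.01 in PMG+AL medium with 23 nL pinned compound. After 24 h at 30 °C and 99% humidity, viability was read by BacTiter-Glo luminescence.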
Sm TGR block: blocks Schistosoma mansoni thioredoxin glutathione reductase. Q962Y6. purified TGR, DTNB reduction, TNB absorbance 405 nm. Potency, µM (series often up to 114 µM), inactives show top-dose activity change, negative = inhibition, actives largely listed as inhibitors. 360,000 compounds, 3% hits; further: on the % scale 0 is the no-effect control and ±100 the full control effect; nearly all actives have a fitted effect of over 60% in size
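Kinetic colorimetric format: TGR-catalysed, NADPH-driven DTNB reduction monitored via TNB absorbance. Enzyme dispensed at 20 nM; compound exposure 15 min at room temperature before reaction start.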
Tb PYK inh: T. brucei pyruvate kinase inhibition | Q57TT1 | TbPYK enzyme, Kinase-Glo Plus ATP luminescence, 45 min | Potency, µM (titrated, usually from 76.8 µM), for inactives: top-dose activity, negative = inhibition, hits mostly inhibitors | 410,000 compounds, 0.12% hits | AID 624173; further: on the % scale 0 is the no-effect control and ±100 the full control effect; nearly all actives have a fitted effect of over 50% in size
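Activity of T. brucei pyruvate kinase was followed by Kinase-Glo Plus luminescence after the enzyme reacted 45 min at room temperature with 130 uM ADP (final) and substrate. Test compounds were added before ADP at multiple concentrations.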
* hit, by the source's call; ? = inconclusive; . = no result shown. Unless noted, the call rests on the fitted dose curve; in most records, active means well fitted curve in the direction sought with a large enough effect; inconclusive means small, poorly fitted or top-dose-only effect, or another doubt; inactive means no such curve, though single readings can be large; an effect the other way counts as inactive or inconclusive. Potency means the concentration at half of the fitted maximal effect.

SMILES | SARS PLpro yeast | AmpC no deterg | AmpC detergent | RE007 growth inh | Sm TGR block | Tb PYK inh
CN(Cc1ccco1)C(=O)C(Cc1ccccc1)NS(=O)(=O)c1ccc2c(c1)CCC(=O)N2 (stereo not given) | 5% | -5% | -11% | -2% | 40µM* | -4%
O=c1/c(=C\c2cc([N+](=O)[O-])cc([N+](=O)[O-])c2O)sc2nc3ccccc3n12 | 2% | -46% | ? | 1% | -2% | 28µM*
CC(=O)N1CCN(C(=O)c2ccc(-c3cccc(C(F)(F)F)c3)o2)CC1 | -6% | 50% | ? | -26% | 32µM* | 1%
CCN1C(=O)[C@H]2[C@@H](c3ccc(-c4ccc(C(C)=O)cc4)c(OC)c3)N3CCCC[C@@]3(C(=O)OC)[C@H]2C1=O | -27% | 191% | . | -13% | . | 0%
Cc1ccc(NC(=O)Cn2cccc2)cc1Cl | 22% | -24% | -7% | 11% | 32µM* | 1%
COc1cc(C2Oc3ccccc3C=C2[N+](=O)[O-])cc(OC)c1OC (stereo not given) | -21% | 13% | -8% | 5% | 32µM* | -17%
Cc1c(Cl)cccc1NC(=O)CSc1nc(=O)n(Cc2ccco2)c2c1CCC2 | . | . | -5% | . | 40µM* | -8%
CCCC(=O)Nc1cc(C(=O)NCc2ccccc2)ccc1S(=O)(=O)c1ccc(Cl)cc1 | . | . | 3% | . | 8% | 0%
COc1ccc(NC(=O)Nc2c[nH]c(=O)[nH]c2=O)c(OC)c1 | . | . | 2% | . | 6% | -3%
CCOC(=O)/C(=C/c1ccc(N2CCC(c3ccccc3)=N2)cc1)C(C)=O | -70% | -10% | -15% | -10% | -35% | -8%
Cc1nnc(N=c2ssnc2Cl)o1 | 1% | -9% | 3% | 17% | 28µM* | ?
O=[N+]([O-])c1cc(Br)c(Nc2ccccc2)c([N+](=O)[O-])c1 | -13% | -18% | -8% | -9% | 11µM* | 1%
C=CCn1c(NCc2ccccc2O)nc2ccccc21 | -7% | -36% | -12% | -13% | -7% | 3%
Cc1ccc2c(c1)c(=O)c1ccccc1n2CCCC(=O)Nc1ccc(F)cc1F | . | . | -9% | . | -2% | 0%
CCN(CC)C(=O)c1sc2c(c1C)c(=O)n(-c1ccc(Cl)c(Cl)c1)c(=O)n2CC(=O)Nc1cccc(OC)c1 | . | . | -1% | . | -1% | 0%
COc1ccc(N=Nc2ccc(O)c3ncccc23)cc1 | 2% | -9% | -5% | -20% | -14% | -1%
Cc1ccc(S(=O)(=O)NCC(c2ccco2)S(=O)(=O)c2ccccc2)cc1 (stereo not given) | 1% | -10% | ? | 1% | 0.4µM* | -2%
O=c1/c(=C/c2ccccn2)sc2nc3ccccc3n12 | -3% | -12% | -12% | -16% | 2% | -8%
O=[N+]([O-])c1cc(-c2nc(-c3ccccc3)no2)ccc1N1CCOCC1 | . | . | 11% | . | -1% | -1%
CCN(CC)c1ccc(NC(=O)c2nc3nc(C)cc(C(F)F)n3n2)cc1 | ? | 3.2µM* | 9% | -10% | -4% | -7%
CCN(CC)c1ccc(CC2C(=O)N(C)C(=O)N(C)C2=O)cc1 | 6% | -11% | -8% | -17% | 14µM* | -19%
COc1ccc(-c2cnc(C)o2)cc1S(=O)(=O)Nc1ccc(C)c(F)c1 | . | . | ? | . | -4% | 1%
O=C1CN(C(=O)COC(=O)c2ccc([N+](=O)[O-])o2)c2ccccc2N1 | -1% | -11% | -2% | -3% | 45µM* | -4%
O=C(NC1CCC(O)CC1)c1cc(-c2ccco2)nc2ccccc12 (stereo not given) | -3% | -22% | 0% | 14% | 11µM* | -11%
CCN(CC)C(=O)CCS(=O)(=O)c1cccc2nonc12 | 4% | -26% | 4% | 5% | 0% | -3%
COC(=O)CCCC1=CC2=C(c3ccccc3)C(=O)C(C)(OC(=O)C3CCCC3)C(=O)C2=CN1C1CCCC1 (stereo not given) | 1% | 140% | -3% | -16% | ? | 2%
CC(SC(=S)N1CCOCC1)C(=O)O (stereo not given) | -4% | -19% | -12% | -10% | 0% | -2%
